Measurements as given in PubChem BioAssay (NCATS).
Inconclusive results are not listed. Entries that show only a call come without a potency. Active and inactive are the calls of the source. Unless noted, calls come from the whole dose curve; as a rule, active = well fitted curve in the direction sought with a large enough effect; inconclusive = small, poorly fitted or top-dose-only effect, or another doubt; inactive = no such curve, though single readings can be large; an effect the other way counts as inactive or inconclusive.

Assays:
[1] = target: Mitogen-activated protein kinase 10 (Mus musculus) (UniProt Q61831); experiment: JNK3 AlphaScreen Assay (AID 530; active = well fitted curve in either direction with a large enough effect, not every such curve was filed as active;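 note: kinase came from lysate of stimulated human HepG2 cells; signal reports phosphorylation of biotinylated GST-cJun 1-79 at Ser73 with 10 µM ATP; series mostly up to about 57 µM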)
Outline: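 Biotinylated GST-cJun(1-79) served as substrate for JNK3 in HepG2 lysates stimulated with IL-1beta and TNF-alpha. ATP was 10 uM final, pH 7.6. Ser73 phosphorylation was quantified by AlphaScreen (680 nm excitation).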

[2] = target: Cytochrome P450 3A4 (Homo sapiens) (UniProt P08684); experiment: qHTS Assay for Inhibitors and Substrates of Cytochrome P450 3A4 (AID 884); note: nearly all actives have a fitted effect of over 50% in size; note: potency is the fitted concentration of half-maximal effect
Chain of Cytochrome P450 3A4 (Homo sapiens) (P08684 whole entry, looked up): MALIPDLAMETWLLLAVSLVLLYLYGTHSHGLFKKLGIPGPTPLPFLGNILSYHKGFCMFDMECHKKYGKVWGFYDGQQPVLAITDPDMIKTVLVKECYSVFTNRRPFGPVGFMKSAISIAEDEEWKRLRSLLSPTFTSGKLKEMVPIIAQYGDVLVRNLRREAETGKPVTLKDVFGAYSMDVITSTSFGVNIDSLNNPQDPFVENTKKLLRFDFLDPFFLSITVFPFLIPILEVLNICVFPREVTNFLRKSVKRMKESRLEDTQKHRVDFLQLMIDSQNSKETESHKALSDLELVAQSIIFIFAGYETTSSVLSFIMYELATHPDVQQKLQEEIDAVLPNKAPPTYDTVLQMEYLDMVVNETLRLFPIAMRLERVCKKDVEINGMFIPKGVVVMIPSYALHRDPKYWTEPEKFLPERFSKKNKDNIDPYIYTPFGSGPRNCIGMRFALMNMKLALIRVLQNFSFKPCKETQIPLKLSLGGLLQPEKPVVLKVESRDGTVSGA
Outline: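 Luminescent readout of luciferin produced by CYP3A4 (20 nM) dealkylation of Luciferin-PPXE, 25 uM (its KM). NADPH-driven reaction ran 60 min at RT after 10 min compound preincubation; data scaled to 57 uM ketoconazole as 100% inhibition.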

[3] = target: Calcium and integrin-binding protein 1 (Homo sapiens) (UniProt Q99828); experiment: Primary qHTS for Identification of Calcium Integrin Binding Protein 1 (CIB1) Competitor (AID 1508620);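 note: GST tagged CIB1 binding a fluorescein labelled alphaIIb integrin peptide tracer; top concentration of the series differs between compounds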
Chain of Calcium and integrin-binding protein 1 (Homo sapiens) (Q99828 whole entry, looked up): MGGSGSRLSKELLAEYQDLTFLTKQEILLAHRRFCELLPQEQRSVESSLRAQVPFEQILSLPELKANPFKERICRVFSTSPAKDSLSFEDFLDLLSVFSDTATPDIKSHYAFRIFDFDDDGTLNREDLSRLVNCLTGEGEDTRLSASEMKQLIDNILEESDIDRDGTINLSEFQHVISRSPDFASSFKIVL
Outline: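 Fluorescence polarization competition: CIB1-GST (1 uM final) preincubated with compound 15 min at room temperature, then FITC-labeled alphaIIb peptide (100 nM final) added for another 15 min. Polarization read at Ex 480/Em 540.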

[4] = target: Cytochrome P450 3A4 (Homo sapiens) (UniProt P08684); experiment: qHTS Assay for Activators of Cytochrome P450 3A4 (AID 885); note: nearly all actives have a fitted effect of over 65% in size; note: potency is the fitted concentration of half-maximal effect
Outline: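 Luminescent readout of luciferin formed from 25 uM Luciferin-PPXE (KM level) by 20 nM CYP3A4 in 200 mM KPO4, with 60 min NADPH-driven reaction at room temperature after 10 min compound exposure. Ketoconazole (57 uM) defined 100% inhibition.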

SMILES: COCCNc1nc(C)nc2c1nc(-c1ccccc1)n2CC1CCN(C)CC1
- outcome [1]: inactive
- Potency [2]: inactive
- Potency [3]: inactive

SMILES: CCCn1c(C)nc2c(N(C)CCN(C)C)nc(C)nc21
- outcome [1]: inactive
- Potency [2]: inactive
- Potency [3]: inactive

SMILES: Cc1nc(NCc2ccccc2)c2nc(-c3ccccc3)n(CC3CCN(C)CC3)c2n1
- outcome [1]: inactive
- Potency [2]: inactive
- Potency [3]: inactive

SMILES: CCN(CC)CCn1c(-c2ccccc2)nc2c(NCCO)nc(C)nc21
- outcome [1]: inactive
- Potency [2]: inactive
- Potency [3]: inactive

SMILES: CCCn1c(C)nc2c(NCCN3CCCC3)nc(C)nc21
- outcome [1]: inactive
- Potency [2]: inactive
- Potency [4]: 15.8 µM (active)
- Potency [3]: inactive

SMILES: CCCn1c(-c2ccc(F)cc2)nc2c(N3CCN(CCC(=O)OCC)CC3)nc(C)nc21
- outcome [1]: inactive
- Potency [2]: 12.6 µM (active)
- Potency [4]: inactive
- Potency [3]: inactive

SMILES: CCN(CC)CCn1c(-c2ccccc2)nc2c(NCc3ccccc3)nc(C)nc21
- outcome [1]: inactive
- Potency [2]: 12.6 µM (active)
- Potency [4]: inactive
- Potency [3]: inactive

SMILES: CCCn1c(C)nc2c(N(CCOC)CCOC)nc(C)nc21
- outcome [1]: inactive
- Potency [4]: inactive
- Potency [3]: inactive

SMILES: COCCN(CCOC)c1nc(C)nc2c1nc(-c1ccccc1)n2CCN1CCOCC1
- outcome [1]: inactive
- Potency [2]: 1 µM (active)
- Potency [4]: inactive
- Potency [3]: inactive

SMILES: CCCn1c(-c2ccc(F)cc2)nc2c(NC3CCN(Cc4ccccc4)C3)nc(C)nc21 (stereo unspecified)
- outcome [1]: inactive
- Potency [2]: 15.8 µM (active)
- Potency [4]: inactive
- Potency [3]: inactive

SMILES: Cc1nc(NCc2ccccc2)c2nc(-c3ccccc3)n(CC(C)(C)CN(C)C)c2n1
- outcome [1]: inactive
- Potency [2]: 3.98 µM (active)
- Potency [4]: inactive
- Potency [3]: inactive

SMILES: CCN(CC)CCCC(C)n1c(-c2ccccc2)nc2c(NCc3ccccc3)nc(C)nc21 (stereo unspecified)
- outcome [1]: inactive
- Potency [2]: 5.01 µM (active)
- Potency [4]: inactive
- Potency [3]: inactive

SMILES: CCCn1c(-c2ccc(F)cc2)nc2c(NCCCN3CCCCC3C)nc(C)nc21 (stereo unspecified)
- outcome [1]: inactive
- Potency [2]: 10 µM (active)
- Potency [4]: inactive
- Potency [3]: inactive

SMILES: Cc1nc(N2CCOCC2)c2nc(-c3ccccc3)n(CCCN3CCOCC3)c2n1
- outcome [1]: inactive
- Potency [2]: 15.8 µM (active)
- Potency [4]: inactive
- Potency [3]: inactive

SMILES: CCN1CCCC1Cn1c(-c2ccccc2)nc2c(NCc3ccccc3)nc(C)nc21 (stereo unspecified)
- outcome [1]: inactive
- Potency [2]: 5.01 µM (active)
- Potency [4]: inactive
- Potency [3]: inactive

SMILES: CCCn1c(-c2ccc(F)cc2)nc2c(NCCN3CCSCC3)nc(C)nc21
- outcome [1]: inactive
- Potency [2]: 20 µM (active)
- Potency [4]: inactive
- Potency [3]: inactive

SMILES: CCCn1c(-c2ccc(F)cc2)nc2c(NCC(C)(C)CN(C)C)nc(C)nc21
- outcome [1]: inactive
- Potency [2]: 15.8 µM (active)
- Potency [4]: inactive
- Potency [3]: inactive

SMILES: CCCCNc1nc(C)nc2c1nc(-c1ccccc1)n2CCN(C)C
- outcome [1]: inactive
- Potency [4]: inactive
- Potency [3]: inactive

SMILES: CCCCNc1nc(C)nc2c1nc(-c1ccccc1)n2CC(C)(C)CN(C)C
- outcome [1]: inactive
- Potency [2]: 10 µM (active)
- Potency [4]: inactive
- Potency [3]: inactive

SMILES: Cc1nc(NCc2ccccc2)c2nc(-c3ccccc3)n(CCCN(C)C)c2n1
- outcome [1]: inactive
- Potency [2]: 12.6 µM (active)
- Potency [4]: inactive
- Potency [3]: inactive

SMILES: Cc1nc(NCc2ccccc2)c2nc(-c3ccccc3)n(C(C)CN(C)C)c2n1 (stereo unspecified)
- outcome [1]: inactive
- Potency [2]: 10 µM (active)
- Potency [4]: inactive
- Potency [3]: inactive

SMILES: Cc1nc(NC2CCCCC2)c2nc(-c3ccccc3)n(CCN3CCCCC3)c2n1
- outcome [1]: inactive
- Potency [2]: 7.94 µM (active)
- Potency [4]: inactive
- Potency [3]: inactive

SMILES: Cc1nc(NC2CCCCC2)c2nc(-c3ccccc3)n(CCCN3CCCCC3C)c2n1 (stereo unspecified)
- outcome [1]: inactive
- Potency [2]: 10 µM (active)
- Potency [4]: inactive
- Potency [3]: inactive

SMILES: CCCn1c(-c2ccc(F)cc2)nc2c(N3CCCN(Cc4ccccc4)CC3)nc(C)nc21
- outcome [1]: inactive
- Potency [2]: 3.16 µM (active)
- Potency [4]: inactive
- Potency [3]: inactive

SMILES: Cc1nc(N2CCOCC2)c2nc(-c3ccccc3)n(C(C)CN(C)C)c2n1 (stereo unspecified)
- outcome [1]: inactive
- Potency [4]: inactive
- Potency [3]: inactive

SMILES: COCCNc1nc(C)nc2c1nc(-c1ccccc1)n2CCN1CCCCC1
- outcome [1]: inactive
- Potency [2]: 10 µM (active)
- Potency [4]: inactive
- Potency [3]: inactive

SMILES: CCN(CC)CCCCn1c(-c2ccccc2)nc2c(NCc3ccccc3)nc(C)nc21
- outcome [1]: inactive
- Potency [2]: 7.94 µM (active)
- Potency [4]: inactive
- Potency [3]: inactive
